Vaccinia Venus: inhibitors of vaccinia virus (Venus reporter); Vaccinia virus Venus reporter expression, fluorescence; Potency, µM (top dose mostly 36.5 µM), most hits filed as inhibitors; actives 0.46% (n = 330,000); calls by dose curve; tested in A549 cells; also: nearly all actives have a fitted effect of over 30% in size
Lassa entry inh: blocks Lassa virus binding to or entry into cells; actives 1.2% (n = 300,000); Lassa virus pseudotype entry inhibition, cell reporter; Potency, µM (series often up to 37.9 µM), hits mostly inhibitors; calls by dose curve; tested in HEK293 cells; also: nearly all actives have a fitted effect of over 50% in size
Marburg entry inh: inhibitors of Marburg virus binding or cell entry; Marburg virus pseudotyped entry inhibition, cell reporter; Potency, µM (highest dose often 37.8 µM), usual class: inhibitors; AID 540276; actives 1.8% (n = 300,000); calls by dose curve; tested in HEK293 cells
FMDV inh: antivirals against foot and mouth disease virus; FMDV antiviral cell-based qHTS; Potency, µM (highest dose often 57.9 µM), hits mostly inhibitors; actives 1.2% (n = 410,000); calls by dose curve; tested in HEK293T cells; also: read-out not given here; nearly all actives have a fitted effect of over 45% in size
HCMV inh: blocks human cytomegalovirus replication; HFF cells, HCMV-luciferase reporter, 72 h; hits give low values; actives 4.5% (n = 410,000); activity change, negative = inhibition, % at 57.5 µM; in the data active = activity change below about -60%; inconclusive = no clear call, values can overlap the other calls; inactive = above about -39%
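Luciferase read-out from HCMV-luciferase-infected HFFs (MOI 1 PFU/cell) 72 h post infection at 37C; compounds added after 16 h cell attachment; activity normalized between buffer-only basal and Salinomycin (10uM) inhibitor controls.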
VACV mCherry inh: inhibitors of vaccinia virus infection (mCherry reporter signal); Potency, µM (doses to about 36.5 µM), most hits filed as inhibitors; actives 0.63% (n = 310,000); Vaccinia virus mCherry reporter infection, fluorescence; AID 720579; calls by dose curve; tested in A549 cells; also: nearly all actives have a fitted effect of over 35% in size
Hits are given with their value; – = inactive; ? = inconclusive; · = no result shown; + = active, no number; ! = a repeat was not active; [ ] = another dose, or the depositor's remark. Rows were chosen to be rich in hits. Some 6.5% of all compounds tested hit in one or more screens of this group.

SMILES	Vaccinia Venus	Lassa entry inh	Marburg entry inh	FMDV inh	HCMV inh	VACV mCherry inh
COc1ccc2nc(N=Nc3ccc(N(C)C)cc3)sc2c1	–	?	?	12.6µM	–	–
CCCCNC(=O)CSc1nc2cc3c(cc2c(=O)n1Cc1ccc(C(=O)NCCc2ccc(OC)c(OC)c2)cc1)OCO3	–	–	·	–	–	–
Cc1cc(NC(=O)CCC(=O)N(c2ccccc2)C(C(=O)NC2CCCC2)c2ccc(F)cc2)no1 (centres undefined)	–	–	–	–	–	–
Cn1c(O)c(N=NC(=S)Nc2ccccc2F)c2cc(S(=O)(=O)N3CCOCC3)ccc21	–	?	?	?	-63	–
Cc1ccc(-n2nc3c(=O)n(C(C)C(=O)O)nc(C)c3c2C)cc1 (centres undefined)	–	–	–	–	–	–
CCS(=O)(=O)N1CC2(C1)CN(S(=O)(=O)c1cccc(OC)c1)[C@@H](CO)c1[nH]c3cc(OC)ccc3c12	·	·	·	·	–	·
C/C(=N\N=C1\NC(=O)C(CC(=O)Nc2ccccc2F)S1)C1CCCCC1 (centres undefined)	–	?	–	–	–	–
CCCCCCCCCCCCCCCCn1cc[n+](C)c1	?	–	?	32µM	-96	?
Cc1cn2c(=O)cc(COC(=O)C(C)Oc3ccccc3)nc2s1 (centres undefined)	–	–	·	–	–	–
Brc1ccc2c(ccc[n+]2CCc2ccccc2)c1	–	·	·	·	·	–
CC(NS(=O)(=O)c1ccccc1Cl)C1CC2CCC1C2 (centres undefined)	–	–	–	–	?	?
CN(C)c1nc(NCc2ccccc2)nc(SCC(=O)Nc2ccccc2)n1	–	–	?	·	?	–
C[C@@H]1CN([C@H](C)CO)C(=O)c2cc(NC(=O)Nc3ccc(C(F)(F)F)cc3)ccc2O[C@H]1CN(C)Cc1ccc(Cl)c(Cl)c1	10µM	·	·	–	-97	?
Cc1nc2c(-c3ccc(F)cc3)cnn2c(N)c1-c1ccccc1	·	·	·	15.8µM	-71.9	·
C=CCOC(=O)C1=C(C)NC(=O)NC1c1cc2c(cc1Br)OCO2 (centres undefined)	·	·	·	–	–	·
CCOC(=O)c1c2c3c(cccc3n(C)c1=O)C(=O)c1ccccc1-2	–	–	?	–	–	–
CCOc1ccc(-c2cn3ccccc3n2)cc1	?	?	3.5µM	–	–	–
O=C(CSC(=S)N1CCCC1)NCC(=O)Nc1ccc(F)c(F)c1	–	–	–	–	–	–
CC(C)CN(C(=O)COC(=O)c1ccc([N+](=O)[O-])s1)c1c(N)n(Cc2ccccc2)c(=O)[nH]c1=O	–	–	–	?	–	–
CCCCCCCCCCn1ccc(=N)cc1	?	1.8µM	?	16µM	-100	?
COC(=O)c1ccc(OCCOc2ccccc2)cc1	–	–	?	–	–	·
COc1ccc(C(=O)O/N=C(\N)c2ccccc2Cl)cc1OC	–	4.5µM	11µM	–	–	–
COc1cc2c(cc1OC)C(C)N(C(=O)Nc1ccc(F)cc1)CC2 (centres undefined)	·	·	·	–	-102	·
CN(C)CCCN(C(=O)CCS(=O)(=O)c1ccccc1)c1nc2cc3c(cc2s1)OCO3	10µM	?	?	28.2µM	-112.8	?
COc1ccccc1-n1c(=O)oc2ccc(Cl)cc2c1=O	12.6µM	?	?	–	-95.3	·
SMILES	Vaccinia Venus	Lassa entry inh	Marburg entry inh	FMDV inh	HCMV inh	VACV mCherry inh
Cn1cc(CNCc2ccc(OC(F)(F)F)cc2)c(-c2ccc3c(c2)OCCO3)n1	·	·	·	?	-81	·
CCN1CCN(c2c(/C=C3\SC(=S)N(Cc4ccco4)C3=O)c(C)c(C#N)c(=O)n2C)CC1	–	?	12.6µM	–	-72.9	–
CCSc1nnc(NC(=O)C(C(F)(F)F)C(F)(F)F)s1	·	–	–	–	–	·
CC(C(=O)NC1CCCC1)N(C(=O)Cn1nnc(-c2ccc(F)cc2)n1)c1ccccc1F (centres undefined)	–	?	8.2µM	–	–	–
CSc1ccc(-c2nc(CSCC(=O)N3CCOCC3)c(C)o2)cc1	·	–	–	?	-74	·
Cn1c(O)c(N=NC(=O)c2ccccc2O)c2ccccc21	–	?	?	–	–	–
CCCCCCN1C=CC(=C2C(=O)c3ccccc3C2=O)C=C1	·	·	·	–	-66	·
Cc1ccc(C(=O)c2cc([N+](=O)[O-])ccc2N2CCCCC2)c(C)c1	?	?	?	?	-92	?
COC(=O)c1c(NC(=O)c2nc3ccccc3s2)sc2c1CC(C)(C)NC2(C)C	11µM	·	·	–	–	?
CC(=O)Nc1ccc(Nc2ccc(S(=O)(=O)C(F)(F)F)cc2[N+](=O)[O-])cc1	–	–	–	–	-97	–
CC(=O)Nc1cccc(NS(=O)(=O)c2c(C)noc2C)c1	?	–	–	–	–	6.3µM
CCC(=O)Nc1c(C)nn(-c2ccc(C)c(C)c2)c1C	–	–	–	–	–	–
COc1ccccc1-c1cc(C(F)(F)F)nc(N2CCCC2)n1	·	–	–	–	–	·
C=CC[C@H](CC(=O)NCCO)C(=O)NC[C@@H](OC(=O)[C@H](CC=C)CC(=O)OC(C)(C)C)c1ccccc1	–	·	·	–	–	–
CCOc1ccc(NC(=S)N2CCN(S(C)(=O)=O)CC2)cc1	–	–	–	–	–	–
Cc1ccc(S(=O)(=O)N(Cc2cccnc2)Cc2cc3ccccc3[nH]c2=O)cc1	–	–	–	–	-62	–
COc1ccccc1N(C(=O)c1snc(C(N)=O)c1N)C(C(=O)NCc1ccccc1)c1ccc(O)cc1 (centres undefined)	–	4.5µM	–	–	–	–
CC1CCc2c(sc3ncnc(SCC(=O)N(C)C4CCS(=O)(=O)C4)c23)C1 (centres undefined)	·	·	·	–	+	·
O=C(c1cc([N+](=O)[O-])cc([N+](=O)[O-])c1)N1CCCc2ccccc21	–	–	10µM	–	–	–
COc1ccc(Nc2ncnc3c2cnn3-c2ccccc2)cc1OC	?	–	–	–	?	–
Fc1ccc(/C=C2\CCCC3=C2Nc2ncnn2C3c2ccc(F)cc2)cc1 (centres undefined)	18µM	?	?	?	–	?
OC(c1ccc(F)c(F)c1)c1ncc(-c2ccc(Cl)cc2)[nH]1 (centres undefined)	?	·	·	–	-64.5	?
COc1ccc(-c2cnc3c(NC=O)cc(-c4ccccc4)cn23)cc1OC	?	·	·	?	–	1.26µM
O=C1NC[C@@H](CCCCN2C[C@H](Cc3ccc(O)cc3)N(CCc3ccccc3)C(=O)C2=O)N(CCc2ccc(O)cc2)C1=O	–	·	·	–	–	–
CCC1=Nc2cc(C(=O)NC3CCC(C)CC3)ccc2Sc2ccc(C)cc21 (centres undefined)	?	?	?	–	-81.8	?

Compound activity as filed in PubChem BioAssay.
